PubChem BioAssay (NCI)
This is part of a sample that, as a whole, favours compounds with a hit. Of some 83,000 tested, about 20% had one in any assay.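 How to read the values: 0–100, growth inhibition (40 = 60% inhibited); 0, no net growth; -100 to 0, cell death (-40 = 40% of starting cells died; -100 = all dead).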 Values without a mark were called inactive. Activity calls are given as the source filed them. The calls were made as follows: active = growth percent below 10; inactive = the rest.

Test system: SN12C renal
Assay: NCI-60 one-dose screen, 48 h (100 = growth as untreated, 0 = no growth, -100 = all killed)
Details: 10 µM

| SMILES | growth |
| --- | --- |
| CCOS(=O)(=O)c1c(C(C)C)cc(C(C)C)cc1C(C)C | 98.3% |
| CC(C)CCN(CCC(C)C)CC(=O)Nc1ccc(S(=O)(=O)c2ccc(NC(=O)CN(CCC(C)C)CCC(C)C)cc2)cc1 | 74.6% |
| O=C(N/N=C/c1cc([N+](=O)[O-])ccc1O)c1cccc2ccccc12 | 51.1% |
| COc1cc(Cc2cc(-c3ccccc3)n[nH]c2=O)cc(OC)c1OC | 72.9% |
| C1CN(CC2CCC(CN3CCOCC3)O2)CCO1 (stereo unspecified) | 106% |
| Cc1cc(=O)n2nnc3cc(Cl)c(Cl)cc3n12 | 107% |
| CC(=O)N[C@H](C(=O)N[C@@H](CCCNC(=N)N)C(=O)N[C@@H](CCCCN)C(=O)N[C@@H](CCCNC(=N)N)C(=O)N[C@]1(C)CCCCCC/C=C\CCC[C@@](C)(C(=O)N[C@@H](CCCNC(=N)N)C(=O)N[C@@H](CCC(=O)O)C(=O)N[C@@H](CC(C)C)C(=O)N[C@H](C(=O)N[C@@H](CCC(=O)O)C(N)=O)C(C)C)NC(=O)[C@H](CCC(N)=O)NC(=O)[C@H](CC(C)C)NC(=O)[C@H](CC(C)C)NC(=O)[C@H](CCCNC(=N)N)NC(=O)[C@H](CCCNC(=N)N)NC(=O)[C@H](CC(C)C)NC1=O)C(C)C | -41.3% (active) |
| Cc1ccc(/C=C2/C(=O)N(C)c3ccc(S(=O)(=O)Nc4ccc(C(C)(C)C)cc4)cc32)s1 | 78.9% |
| CC(=O)[C@H]1CC[C@]2(C)[C@@H]1CC[C@@H]1[C@@]3(C)CC(CCC#N)(CCC#N)C(=O)C(C)(C)[C@@H]3CC[C@]12C | 91.8% |
| O=C(CCn1cnc2c(cc(-c3ccccc3)n2-c2ccccc2)c1=O)Nc1ccc(F)cc1 | 73.6% |
| Cc1c(Cl)cccc1NC(=O)CN1CCOCC1 | 99.9% |
| CC(C)(C)OC(=O)CN1CCc2c(sc3ncnc(N/N=C/c4cccc5ccccc45)c23)C1 | 48.4% |
| CCn1c(SCc2ccc(C)cc2)nnc1-c1nn(-c2ccc(Cl)cc2Cl)c(-c2ccc(Cl)cc2)c1C | 1.66% (active) |
| O=C(Nc1nc(-c2ccccc2)nc2c1sc(=S)n2-c1ccccc1)C(F)(F)F | 95.3% |
| Cc1c[nH]c(=O)n(Cc2nnc(CCC(=O)c3nc4ccccc4[nH]3)o2)c1=O | 30.2% |
| CCCCN(CCCC)C(=O)[C@H](CC)[C@@H]1CC[C@@H](C)[C@@H]([C@H](C)[C@@H](O)[C@@H](C)C(=O)[C@H](CC)C2O[C@]3(C=CC(=O)[C@]4(CC[C@@](C)([C@H]5CC[C@](O)(CC)[C@H](C)O5)O4)O3)[C@H](C)C[C@@H]2C)O1 (stereo partly specified) | 28.7% |

| SMILES | growth |
| --- | --- |
| CCN(CC)CCOc1cccc2c1C(=O)c1ccccc1C2=O | 90.9% |
| COc1cc(OC)c2c(=O)c(O)c(-c3ccccc3)oc2c1 | 73.3% |
| COc1ccc(-c2cc(-c3ccccc3)nc(SCCCC(=O)NO)n2)cc1 | -8.2% (active) |
| COc1cc(-c2nn(-c3ccc(NC(=O)NCCNS(=O)(=O)c4ccc(F)cc4)cc3)cc2-c2ccncc2)ccc1Cl | 39.9% |
| Cc1[nH]c2ccccc2c1/C=N/Nc1ncnc2sc3c(c12)CCN(CC(=O)OC(C)(C)C)C3 | 85.3% |
| O=C1CSC(=S)N1/N=C/c1ccc(Cl)s1 | 95.8% |
| O=C(CC(CC(=O)c1ccccc1)c1ccccc1O)c1ccccc1 | 96.2% |
| CCOC(=O)c1cc(C(=O)c2cc(OC)cc(OC)c2)n2nc(C)ccc12 | 58.1% |
| CCCc1cn(CC(=O)Nc2nc3ccccc3s2)nn1 | 98.5% |
| CC(CN(C)C)Oc1ccc(OC(C)CN(C)C)c2c1C(=O)c1ccccc1C2=O (stereo unspecified) | 33.5% |
| COc1cc(-c2nn(-c3cccc(NC(=O)NCCNC(=O)c4cccc(C(F)(F)F)c4)c3)cc2-c2ccncc2)ccc1Cl | 75.2% |
| Cc1ccc(NCCNCC(C)(C)O)c2c(=O)c3ccc(Cl)cc3sc12 | 34% |
| CNS(=O)(=O)Oc1ccc(-c2sc3cc(OS(=O)(=O)NC)ccc3c2C(=O)c2ccc(OCCN3CCCCC3)cc2)cc1 | 79.5% |
| CN(C)CCOc1ccccc1NC1=C(Cl)C(=O)C(Nc2ccccc2OCCN(C)C)=C(Cl)C1=O | -69.9% (active) |
| COc1cc(-c2nn(-c3cccc(NC(=O)CCNc4ccc(N5CCOCC5)cc4)c3)cc2-c2ccncc2)ccc1Cl | 27.6% |
